Assay results as given in the supplement of paper PMC7724964.

Legend:
Assay in all cases: phage ELISA signal ratio (GST-PRM binding over GST background); higher = stronger binding of peptide-phage to the PRM
[1] = molecular target: T1, DOK1 151-256 IRS (domain begin residue: 151, domain end residue: 256), Q99704
T1 chain: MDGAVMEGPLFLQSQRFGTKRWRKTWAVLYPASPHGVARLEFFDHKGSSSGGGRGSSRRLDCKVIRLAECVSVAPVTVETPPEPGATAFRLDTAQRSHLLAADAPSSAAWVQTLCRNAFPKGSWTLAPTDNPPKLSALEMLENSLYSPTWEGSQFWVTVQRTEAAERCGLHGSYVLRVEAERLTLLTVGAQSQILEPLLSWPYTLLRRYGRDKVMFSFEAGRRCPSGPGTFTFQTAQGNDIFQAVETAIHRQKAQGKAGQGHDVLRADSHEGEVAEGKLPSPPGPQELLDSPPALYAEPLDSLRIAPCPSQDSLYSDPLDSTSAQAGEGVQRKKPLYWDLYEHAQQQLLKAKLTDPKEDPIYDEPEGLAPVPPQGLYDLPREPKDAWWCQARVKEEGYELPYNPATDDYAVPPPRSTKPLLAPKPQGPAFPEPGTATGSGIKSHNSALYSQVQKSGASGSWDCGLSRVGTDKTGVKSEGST
Method: (§1)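 Phage-displayed random hexadecapeptides (Cys-free, flanked by invariant Gly linkers, fused to the M13 P8 major coat protein) were selected over 5 rounds against GST-fused human PRM domains. Individual clones from rounds 4-5 were tested by phage ELISA, and positive clones binding the target but not GST were sequenced. Values are the ELISA signal ratio of target over background (GST); the background signal is given separately.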

[2] = molecular target: T2, CLTC 1-363 Clathrin_propel+Clathrin-link (domain begin residue: 1, domain end residue: 363), Q00610
T2 chain: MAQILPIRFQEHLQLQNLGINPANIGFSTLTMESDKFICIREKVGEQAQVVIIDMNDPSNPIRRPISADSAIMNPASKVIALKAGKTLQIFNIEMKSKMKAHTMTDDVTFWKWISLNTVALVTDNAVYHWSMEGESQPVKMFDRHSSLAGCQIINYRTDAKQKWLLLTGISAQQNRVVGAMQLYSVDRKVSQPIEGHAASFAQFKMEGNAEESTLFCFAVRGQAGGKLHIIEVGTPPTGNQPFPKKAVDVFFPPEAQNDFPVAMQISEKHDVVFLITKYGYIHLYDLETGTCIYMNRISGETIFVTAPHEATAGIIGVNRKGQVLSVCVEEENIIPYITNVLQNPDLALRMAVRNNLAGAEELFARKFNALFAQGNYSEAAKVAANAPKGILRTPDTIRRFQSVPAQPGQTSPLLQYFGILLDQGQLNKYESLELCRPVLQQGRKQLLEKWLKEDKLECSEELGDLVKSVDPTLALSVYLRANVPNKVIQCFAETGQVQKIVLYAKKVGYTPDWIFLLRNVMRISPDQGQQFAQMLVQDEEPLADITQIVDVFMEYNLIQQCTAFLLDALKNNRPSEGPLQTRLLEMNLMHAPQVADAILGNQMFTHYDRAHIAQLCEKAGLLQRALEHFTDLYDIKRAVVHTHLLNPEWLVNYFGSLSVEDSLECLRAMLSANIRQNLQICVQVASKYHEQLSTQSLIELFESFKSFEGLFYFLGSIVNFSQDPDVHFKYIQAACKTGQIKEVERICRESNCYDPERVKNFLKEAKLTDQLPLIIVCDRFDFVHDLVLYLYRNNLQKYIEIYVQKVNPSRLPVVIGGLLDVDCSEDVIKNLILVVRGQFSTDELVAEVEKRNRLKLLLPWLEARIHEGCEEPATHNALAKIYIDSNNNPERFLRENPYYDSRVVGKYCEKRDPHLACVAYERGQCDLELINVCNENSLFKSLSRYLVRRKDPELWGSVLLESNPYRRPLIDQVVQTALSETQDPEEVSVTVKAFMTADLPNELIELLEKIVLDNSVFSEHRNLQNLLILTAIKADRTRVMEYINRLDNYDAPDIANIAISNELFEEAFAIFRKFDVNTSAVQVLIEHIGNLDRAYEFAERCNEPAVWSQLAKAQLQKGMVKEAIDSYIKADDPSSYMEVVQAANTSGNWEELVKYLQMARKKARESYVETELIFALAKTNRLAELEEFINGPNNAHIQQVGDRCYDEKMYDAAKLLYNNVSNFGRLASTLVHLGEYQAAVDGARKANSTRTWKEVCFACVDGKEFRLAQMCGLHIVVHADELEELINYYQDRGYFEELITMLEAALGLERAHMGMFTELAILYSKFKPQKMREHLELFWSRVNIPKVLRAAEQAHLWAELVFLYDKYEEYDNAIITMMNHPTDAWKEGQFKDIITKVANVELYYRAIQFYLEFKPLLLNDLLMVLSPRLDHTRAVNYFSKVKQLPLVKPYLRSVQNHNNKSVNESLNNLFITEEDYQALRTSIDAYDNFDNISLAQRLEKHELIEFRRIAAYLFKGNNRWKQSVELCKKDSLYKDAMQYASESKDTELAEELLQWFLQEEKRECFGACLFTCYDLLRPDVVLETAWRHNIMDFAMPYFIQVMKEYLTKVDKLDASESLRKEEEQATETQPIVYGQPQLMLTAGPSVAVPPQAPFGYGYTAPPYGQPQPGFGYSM
Method: as §1

[3] = molecular target: DCTN1 26-97 CAP_GLY (domain begin residue: 26, domain end residue: 97), Q14203
Sequence of DCTN1 26-97 CAP_GLY (domain begin residue: 26, domain end residue: 97), Q14203 (Q14203 whole entry): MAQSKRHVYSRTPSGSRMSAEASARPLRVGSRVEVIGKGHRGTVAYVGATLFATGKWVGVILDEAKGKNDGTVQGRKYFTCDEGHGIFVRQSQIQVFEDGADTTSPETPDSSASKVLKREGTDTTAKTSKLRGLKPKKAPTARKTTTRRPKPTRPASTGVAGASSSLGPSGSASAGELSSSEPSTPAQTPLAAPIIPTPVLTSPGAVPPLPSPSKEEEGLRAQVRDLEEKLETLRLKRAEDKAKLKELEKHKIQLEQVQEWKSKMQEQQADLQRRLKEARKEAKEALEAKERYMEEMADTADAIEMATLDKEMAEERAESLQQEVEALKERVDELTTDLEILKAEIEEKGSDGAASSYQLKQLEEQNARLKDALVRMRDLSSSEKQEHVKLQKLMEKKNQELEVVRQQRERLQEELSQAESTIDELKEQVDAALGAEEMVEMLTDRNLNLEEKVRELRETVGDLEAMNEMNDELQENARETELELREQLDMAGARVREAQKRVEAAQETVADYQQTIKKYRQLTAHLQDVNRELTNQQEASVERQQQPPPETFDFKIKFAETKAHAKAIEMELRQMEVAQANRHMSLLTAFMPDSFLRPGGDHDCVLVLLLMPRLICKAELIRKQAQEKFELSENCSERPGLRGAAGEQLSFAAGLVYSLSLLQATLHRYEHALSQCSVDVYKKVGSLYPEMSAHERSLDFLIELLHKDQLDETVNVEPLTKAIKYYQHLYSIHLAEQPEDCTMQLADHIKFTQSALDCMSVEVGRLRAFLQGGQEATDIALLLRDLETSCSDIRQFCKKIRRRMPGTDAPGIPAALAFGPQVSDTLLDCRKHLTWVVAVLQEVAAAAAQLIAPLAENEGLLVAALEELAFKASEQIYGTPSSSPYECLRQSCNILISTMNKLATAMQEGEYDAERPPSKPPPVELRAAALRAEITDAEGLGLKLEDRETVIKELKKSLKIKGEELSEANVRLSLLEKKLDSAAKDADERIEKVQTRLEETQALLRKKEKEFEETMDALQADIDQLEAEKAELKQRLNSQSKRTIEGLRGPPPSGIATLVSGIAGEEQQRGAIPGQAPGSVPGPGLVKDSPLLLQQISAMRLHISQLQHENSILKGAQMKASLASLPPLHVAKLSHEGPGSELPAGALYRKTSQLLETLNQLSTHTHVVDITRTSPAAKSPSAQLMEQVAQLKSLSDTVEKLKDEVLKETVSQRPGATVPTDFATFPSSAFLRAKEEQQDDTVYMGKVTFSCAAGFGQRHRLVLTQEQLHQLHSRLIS
Method: as §1

[4] = molecular target: DEPDC6 20-129 DEP (domain begin residue: 20, domain end residue: 129)
Method: as §1

[5] = molecular target: T3, CTDSP2 90-271 NIF (domain begin residue: 90, domain end residue: 271), O14595
T3 chain: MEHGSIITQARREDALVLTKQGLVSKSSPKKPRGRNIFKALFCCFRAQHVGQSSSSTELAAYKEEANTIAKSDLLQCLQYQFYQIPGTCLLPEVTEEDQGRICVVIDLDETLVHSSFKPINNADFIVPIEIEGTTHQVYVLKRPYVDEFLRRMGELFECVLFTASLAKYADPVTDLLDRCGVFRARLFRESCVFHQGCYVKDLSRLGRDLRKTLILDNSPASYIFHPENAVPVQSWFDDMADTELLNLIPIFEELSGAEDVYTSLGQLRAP
Method: as §1

[6] = molecular target: T4, DOK2 146-252 IRS (domain begin residue: 146, domain end residue: 252), O60496
T4 chain: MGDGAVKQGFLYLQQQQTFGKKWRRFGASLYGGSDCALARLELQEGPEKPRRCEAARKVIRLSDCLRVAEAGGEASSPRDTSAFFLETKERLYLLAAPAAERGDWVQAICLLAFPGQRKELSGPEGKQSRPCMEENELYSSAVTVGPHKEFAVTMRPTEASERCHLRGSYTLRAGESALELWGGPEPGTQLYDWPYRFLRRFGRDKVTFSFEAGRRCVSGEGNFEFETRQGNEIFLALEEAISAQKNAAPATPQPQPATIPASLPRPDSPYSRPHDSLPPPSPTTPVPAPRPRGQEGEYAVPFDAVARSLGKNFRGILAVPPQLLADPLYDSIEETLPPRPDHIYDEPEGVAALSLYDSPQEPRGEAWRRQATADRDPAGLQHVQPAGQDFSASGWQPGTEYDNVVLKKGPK
Method: as §1

[7] = molecular target: DEPDC1B 7-110 DEP (domain begin residue: 7, domain end residue: 110), Q8WUY9
Sequence of DEPDC1B 7-110 DEP (domain begin residue: 7, domain end residue: 110), Q8WUY9 (Q8WUY9 whole entry): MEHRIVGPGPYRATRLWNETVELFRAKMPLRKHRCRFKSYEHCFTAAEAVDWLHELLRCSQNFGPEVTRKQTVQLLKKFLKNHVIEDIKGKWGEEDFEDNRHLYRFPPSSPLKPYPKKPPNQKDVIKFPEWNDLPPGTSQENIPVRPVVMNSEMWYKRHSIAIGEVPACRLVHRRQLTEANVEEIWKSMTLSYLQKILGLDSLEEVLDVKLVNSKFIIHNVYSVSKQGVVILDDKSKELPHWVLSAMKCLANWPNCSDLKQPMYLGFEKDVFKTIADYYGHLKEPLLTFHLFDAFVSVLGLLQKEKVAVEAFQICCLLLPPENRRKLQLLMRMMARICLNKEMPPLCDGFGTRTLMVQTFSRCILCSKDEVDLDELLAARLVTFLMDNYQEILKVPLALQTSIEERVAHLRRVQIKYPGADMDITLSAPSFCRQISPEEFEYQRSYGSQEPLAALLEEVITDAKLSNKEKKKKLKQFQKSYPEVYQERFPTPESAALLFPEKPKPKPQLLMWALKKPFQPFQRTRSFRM
Method: as §1

[8] = molecular target: DEPDC6 132-222 DEP (domain begin residue: 132, domain end residue: 222)
Method: as §1

Q: How did the “phage ELISA signal ratio” value [1] turn out when DWVWSDVGGHVPQVWD was run?
A: 25

Q: Which “phage ELISA signal ratio” value [1] does the source give for DNHWIWKEVNPMFMKD here?
A: 30.4

Q: MYEFLIEPEDDWWWWN was tested. Which “phage ELISA signal ratio” value [2] did it give?
A: 26.5

Q: Which “phage ELISA signal ratio” value [1] does the source give for PGEMQESNWLWKFVDW here?
A: 29.1

Q: How did the “phage ELISA signal ratio” value [3] turn out when MSDPPTLEHWEYMSWE was run?
A: 12

Q: How did the “phage ELISA signal ratio” value [2] turn out when YTLTIDELEHWLSAGG was run?
A: 31.7

Q: For DLQWKWVYWHDLDDGE, which “phage ELISA signal ratio” value [1] is on record?
A: 22.6

Q: Which “phage ELISA signal ratio” value [1] does the source give for WSEVWWTDLEGAMFWV here?
A: 16.2

Q: For MQMTFLDMMEQYRLME, which “phage ELISA signal ratio” value [4] is on record?
A: 33.8

Q: How did the “phage ELISA signal ratio” value [4] turn out when LAGFHPWFSEMLAEYH was run?
A: 8.33

Q: How did the “phage ELISA signal ratio” value [2] turn out when EVFDLISWDDGMWHSV was run?
A: 28.8

Q: Which “phage ELISA signal ratio” value [1] does the source give for ADQWVWHYIMEMEQVR here?
A: 33

Q: With EQVSFMHEWHQRFWQT as the binder, how does the “phage ELISA signal ratio” value [5] read?
A: 9.81

Q: How did the “phage ELISA signal ratio” value [2] turn out when WELQWDAIWGFPDELA was run?
A: 30.6

Q: GDKSEWFRALLDEYLV was tested. Which “phage ELISA signal ratio” value [4] did it give?
A: 21.6

Q: With DQQQWDDMDWLATWML as the binder, how does the “phage ELISA signal ratio” value [2] read?
A: 32.5

Q: How did the “phage ELISA signal ratio” value [1] turn out when YDQTGWAWVHEMQDMV was run?
A: 8.33

Q: With WVWHDMHLSAPFQHQE as the binder, how does the “phage ELISA signal ratio” value [1] read?
A: 3.72

Q: With WVTWDNSSLKWIDETY as the binder, how does the “phage ELISA signal ratio” value [1] read?
A: 28

Q: DWPNYPANSWKYVTWA was tested. Which “phage ELISA signal ratio” value [1] did it give?
A: 10.2

Q: Which “phage ELISA signal ratio” value [4] does the source give for MPVWWEDWYWDWKSMH here?
A: 6.24

Q: With VWDLDTSADYLWVWMG as the binder, how does the “phage ELISA signal ratio” value [1] read?
A: 19.3

Q: With DWAQVLWQDAHDWPVY as the binder, how does the “phage ELISA signal ratio” value [2] read?
A: 23.9

Q: With TMAWEWIGNDVYVSHD as the binder, how does the “phage ELISA signal ratio” value [6] read?
A: 7.8

Q: With EQQHDKFQMMMNIYKY as the binder, how does the “phage ELISA signal ratio” value [4] read?
A: 23

Q: Which “phage ELISA signal ratio” value [3] does the source give for QDEWVPWQLWSQWESI here?
A: 26.4

Q: For QMVWHYPWEATDTHGW, which “phage ELISA signal ratio” value [1] is on record?
A: 33.5

Q: How did the “phage ELISA signal ratio” value [3] turn out when MEWTWEQWDLGADYVK was run?
A: 21.2

Q: For EPWVDWSESMWAWVNT, which “phage ELISA signal ratio” value [1] is on record?
A: 17.6

Q: How did the “phage ELISA signal ratio” value [2] turn out when WLDYNDWLEMDHWEYV was run?
A: 23.8

Q: DLMVWYDNPYYHSEMI was tested. Which “phage ELISA signal ratio” value [6] did it give?
A: 9.37

Q: Which “phage ELISA signal ratio” value [4] does the source give for DFQGIMDSYRAMEINT here?
A: 20.1

Q: With MYTFEEMWMHWKLVEM as the binder, how does the “phage ELISA signal ratio” value [4] read?
A: 23.6

Q: How did the “phage ELISA signal ratio” value [3] turn out when HGMDYLNREFPWDWWT was run?
A: 16.6

Q: How did the “phage ELISA signal ratio” value [7] turn out when DLPYEWSHFWDSIEHH was run?
A: 4.2

Q: For EWFMDASGYWNNLQVS, which “phage ELISA signal ratio” value [1] is on record?
A: 7.98

Q: Which “phage ELISA signal ratio” value [8] does the source give for IWWEQLHQDDWQAIWA here?
A: 15.1

Q: With QFDLWMRNVMLDFWAD as the binder, how does the “phage ELISA signal ratio” value [4] read?
A: 11.2

Q: With DDGWMMDWWHQAQLQM as the binder, how does the “phage ELISA signal ratio” value [4] read?
A: 6.22

Q: Which “phage ELISA signal ratio” value [1] does the source give for MPWPMWEQYQQHMQWV here?
A: 19.7

Q: Which “phage ELISA signal ratio” value [1] does the source give for DWEAWHHNVDFAWGWV here?
A: 9.3

Q: With HEFTPPWTWDWDIPHI as the binder, how does the “phage ELISA signal ratio” value [3] read?
A: 7.35

Q: How did the “phage ELISA signal ratio” value [5] turn out when EPFMVAWESFMLTHAM was run?
A: 7.49

Q: For DEWMLNETWIDYQELH, which “phage ELISA signal ratio” value [1] is on record?
A: 20

Q: For GETHLMFSNMMEFYKY, which “phage ELISA signal ratio” value [4] is on record?
A: 19.9

Q: How did the “phage ELISA signal ratio” value [4] turn out when MESAFQQVMLAYYQEL was run?
A: 21.9

Q: For EMLAGNEFRAMMDEYY, which “phage ELISA signal ratio” value [4] is on record?
A: 7.5

Q: With DTKWNIVHWDWDTWVH as the binder, how does the “phage ELISA signal ratio” value [1] read?
A: 16.4

Q: With EVPLWFYNIISEFHET as the binder, how does the “phage ELISA signal ratio” value [4] read?
A: 13.8

Q: How did the “phage ELISA signal ratio” value [4] turn out when THSEQWFETLMWNFHN was run?
A: 3.26

Q: With DEWTWHFVEQPWHMAG as the binder, how does the “phage ELISA signal ratio” value [6] read?
A: 7.99

Q: With FKEWTWSPVEWGQAES as the binder, how does the “phage ELISA signal ratio” value [3] read?
A: 6.09

Q: How did the “phage ELISA signal ratio” value [1] turn out when VDDGDWVWVHVSQQFM was run?
A: 31.2

Q: How did the “phage ELISA signal ratio” value [1] turn out when QWMGLSVEQFAMNPWY was run?
A: 17.7

Q: For SPFVYDIVDLGFPSIM, which “phage ELISA signal ratio” value [2] is on record?
A: 22.5

Q: For DLIWWTDLTEEYGTHV, which “phage ELISA signal ratio” value [2] is on record?
A: 21.9

Q: WNEWNEKEMLWESVEG was tested. Which “phage ELISA signal ratio” value [1] did it give?
A: 37.8
